# Data reported in the supplement of paper PMC8728848.
# The full list was thinned out, with the strongest signals kept by preference.
# B1: OGAA (protein)
# chain: MVQKESQATLEERESELSSNPAASAGASLEPPAAPAPGEDNPAGAGGAAVAGAAGGARRFLCGVVEGFYGRPWVMEQRKELFRRLQKWELNTYLYAPKDDYKHRMFWREMYSVEEAEQLMTLISAAREYEIEFIYAISPGLDITFSNPKEVSTLKRKLDQVSQFGCRSFALLFADIDHNMCAADKEVFSSFAHAQVSITNEIYQYLGEPETFLFCPTEYCGTFCYPNVSQSPYLRTVGEKLLPGIEVLWTGPKVVSKEIPVESIEEVSKIIKRAPVIWDNIHANDYDQKRLFLGPYKGRSTELIPRLKGVLTNPNCEFEANYVAIHTLATWYKSNMNGVRKDVVMTDSEDSTVSIQIKLENEGSDEDIETDVLYSPQMALKLALTEWLQEFGVPHQY
# What was measured:
# Experiment in all cases: glycan array binding signal (z-score within array); higher = stronger binding
# Conditions in all cases: glycan notation: IUPAC condensed, linker removed
# [1] = target: Fuc(a1-2)Gal(b1-3)GlcNAc(b1-2)Man(a1-3)[Fuc(a1-2)Gal(b1-3)GlcNAc(b1-2)Man(a1-6)]Man(b1-4)GlcNAc(b1-4)[Fuc(a1-6)]GlcNAc
# Summary of the method: (§1)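 Negative Z-scores can be read as non-binding. The Z-score is calculated within each array and then averaged across arrays of one protein sequence at different concentrations or buffers and across linkers. Arrays, 3228 in all, were curated from the Consortium for Functional Glycomics database and kept only where the protein sequence was available.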
# [2] = target: Fuc(a1-2)Gal(b1-3)[Fuc(a1-4)]GlcNAc
# Summary of the method: as §1
# [3] = target: Fuc(a1-2)Gal(b1-3)[Fuc(a1-4)]GlcNAc(b1-2)Man(a1-3)[Fuc(a1-2)Gal(b1-3)[Fuc(a1-4)]GlcNAc(b1-2)Man(a1-3)]Man(b1-4)GlcNAc(b1-4)GlcNAc
# Summary of the method: as §1
# [4] = target: Fuc(a1-2)Gal(b1-3)[Fuc(a1-4)]GlcNAc(b1-2)Man(a1-3)[Fuc(a1-2)Gal(b1-3)[Fuc(a1-4)]GlcNAc(b1-2)Man(a1-6)]Man(b1-4)GlcNAc(b1-4)[Fuc(a1-6)]GlcNAc(b1-4)[Fuc(a1-6)]GlcNAc
# Summary of the method: as §1
# [5] = target: Fuc(a1-2)Gal(b1-4)GlcNAc(b1-2)Man(a1-3)[Fuc(a1-2)Gal(b1-4)GlcNAc(b1-2)Man(a1-6)]Man(b1-4)GlcNAc(b1-4)[Fuc(a1-6)]GlcNAc
# Summary of the method: as §1
# [6] = target: Fuc(a1-2)Gal(b1-4)GlcNAc(b1-3)Gal(b1-4)GlcNAc(b1-2)Man(a1-3)[Fuc(a1-2)Gal(b1-4)GlcNAc(b1-3)Gal(b1-4)GlcNAc(b1-2)Man(a1-6)]Man(b1-4)GlcNAc(b1-4)GlcNAc
# Summary of the method: as §1
# [7] = target: Fuc(a1-2)Gal(b1-4)[Fuc(a1-3)]GlcNAc
# Summary of the method: as §1
# [8] = target: Fuc(a1-2)Gal3S(b1-4)GlcNAc
# Summary of the method: as §1
# [9] = target: Fuc(a1-2)Gal6S(b1-3)GlcNAc6S
# Summary of the method: as §1
# [10] = target: Fuc(a1-2)Gal6S(b1-4)Glc6S
# Summary of the method: as §1
# [11] = target: Fuc(a1-2)[GalNAc(a1-3)]Gal(b1-3)GalNAc(a1-3)[Fuc(a1-2)]Gal(b1-4)GlcNAc
# Summary of the method: as §1
# [12] = target: Fuc(a1-2)[GalNAc(a1-3)]Gal(b1-3)GalNAc(b1-3)Gal(a1-4)Gal(b1-4)Glc
# Summary of the method: as §1
# [13] = target: Fuc(a1-3)[Gal(b1-4)]GlcNAc(b1-6)GalNAc
# Summary of the method: as §1
# [14] = target: Fuc(a1-3)[Gal(b1-4)]GlcNAc6S
# Summary of the method: as §1
# Gal(a1-2)Gal = target: Gal(a1-2)Gal
# Summary of the method: as §1
# [15] = target: Gal(a1-3)Gal(b1-3)GlcNAc(b1-2)Man(a1-3)[Gal(a1-3)Gal(b1-3)GlcNAc(b1-2)Man(a1-6)]Man(b1-4)GlcNAc(b1-4)GlcNAc
# Summary of the method: as §1
# [16] = target: Gal(a1-3)Gal(b1-3)GlcNAc(b1-6)GalNAc
# Summary of the method: as §1
# [17] = target: Gal(a1-3)Gal(b1-4)[Fuc(a1-3)]GlcNAc(b1-2)Man(a1-3)[Gal(a1-3)Gal(b1-4)[Fuc(a1-3)]GlcNAc(b1-2)Man(a1-6)]Man(b1-4)GlcNAc(b1-4)GlcNAc
# Summary of the method: as §1
# [18] = target: Gal(a1-4)Gal(b1-3)GlcNAc(b1-2)Man(a1-3)[Gal(a1-4)Gal(b1-3)GlcNAc(b1-2)Man(a1-6)]Man(b1-4)GlcNAc(b1-4)GlcNAc
# Summary of the method: as §1
# [19] = target: Gal(a1-4)Gal(b1-4)GlcNAc(b1-3)Gal(b1-4)Glc
# Summary of the method: as §1
# [20] = target: Gal(b1-3)[Fuc(a1-4)]GlcNAc(b1-2)Man(a1-3)[Gal(b1-3)[Fuc(a1-4)]GlcNAc(b1-2)Man(a1-6)]Man(b1-4)GlcNAc(b1-4)[Fuc(a1-6)]GlcNAc
# Summary of the method: as §1
# [21] = target: Gal(b1-3)[Neu5Ac(b2-6)]GalNAc
# Summary of the method: as §1
# [22] = target: Gal(b1-4)GlcNAc(b1-2)Man(a1-3)[Gal(b1-4)GlcNAc(b1-2)Man(a1-6)][GlcNAc(b1-4)]Man(b1-4)GlcNAc(b1-4)[Fuc(a1-6)]GlcNAc
# Summary of the method: as §1
# [23] = target: Gal(b1-4)GlcNAc(b1-2)[Gal(b1-4)GlcNAc(b1-6)]Man(a1-6)[Gal(b1-4)GlcNAc(b1-2)Man(a1-3)]Man(b1-4)GlcNAc(b1-4)GlcNAc
# Summary of the method: as §1
# [24] = target: Gal(b1-4)GlcNAc(b1-3)Gal(b1-3)GalNAc
# Summary of the method: as §1
binder,measurement,setting,value
B1,glycan array binding signal (z-score),[1],0.026
same,glycan array binding signal (z-score),[2],-0.076
same,glycan array binding signal (z-score),[3],0.285
same,glycan array binding signal (z-score),[4],0.251
same,glycan array binding signal (z-score),[5],0.206
same,glycan array binding signal (z-score),[6],0.006
same,glycan array binding signal (z-score),[7],-0.07
same,glycan array binding signal (z-score),[8],-0.06
same,glycan array binding signal (z-score),[9],1.74
same,glycan array binding signal (z-score),[10],0.205
same,glycan array binding signal (z-score),[11],22.9
same,glycan array binding signal (z-score),[12],8.04
same,glycan array binding signal (z-score),[13],0.242
same,glycan array binding signal (z-score),[14],-0.107
same,glycan array binding signal (z-score),Gal(a1-2)Gal,0.002
same,glycan array binding signal (z-score),[15],0.031
same,glycan array binding signal (z-score),[16],-0.107
same,glycan array binding signal (z-score),[17],0.644
same,glycan array binding signal (z-score),[18],-0.007
same,glycan array binding signal (z-score),[19],-0.098
same,glycan array binding signal (z-score),[20],0.357
same,glycan array binding signal (z-score),[21],-0.096
same,glycan array binding signal (z-score),[22],-0.009
same,glycan array binding signal (z-score),[23],-0.08
same,glycan array binding signal (z-score),[24],-0.11
